# Measurements as given in the supplement of paper PMC6555819.
# Experiments:
# Experiment in all cases: PBM binding z-score (relative to random genomic background probes); higher = stronger binding; sequences stand for … in GC…GCGATTGACAGCGTAGAATGAAGG
# [1] = tested on: FXR:RXRa (NR concentration 270 nM, RXRa partner concentration 90 nM)
# Summary of the method: (§1)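 Binding buffer was PBS pH 7.4 with 2% milk, 0.02% Triton X-100, 1 mM DTT, 0.2 mg/mL BSA and 0.4 mg/ml salmon testes DNA. In it, ligand-free nuclear receptor dimers were incubated 1 h on custom Agilent 4×180K protein-binding microarrays carrying double-stranded probes. Antibodies against each partner (one per run) detected binding, and z-scores were calculated against random background probes after regression normalization of scanned fluorescence.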
# [2] = tested on: LXRa:RXRa (NR concentration 270 nM, RXRa partner concentration 90 nM)
# Summary of the method: as §1
# [3] = tested on: LXRa homodimer (NR concentration 270 nM)
# Summary of the method: as §1
# [4] = tested on: LXRb:RXRa (NR concentration 270 nM, RXRa partner concentration 90 nM)
# Summary of the method: as §1
# [5] = tested on: LXRb homodimer (NR concentration 270 nM)
# Summary of the method: as §1
# [6] = tested on: PPARa:RXRa (NR concentration 270 nM, RXRa partner concentration 90 nM)
# Summary of the method: as §1
# [7] = tested on: PPARg:RXRa (NR concentration 180 nM, RXRa partner concentration 90 nM)
# Summary of the method: as §1
# [8] = tested on: PPARg:RXRa 270nM:90nM, anti-RXR (NR concentration 270 nM, RXRa partner concentration 90 nM)
# Summary of the method: as §1
# [9] = tested on: PPARg:RXRa 30nM:10nM, anti-RXR (NR concentration 30 nM, RXRa partner concentration 10 nM)
# Summary of the method: as §1
# [10] = tested on: PPARg:RXRa 90nM:30nM, anti-RXR (NR concentration 90 nM, RXRa partner concentration 30 nM)
# Summary of the method: as §1
Sequence,PBM binding z-score [1],PBM binding z-score [2],PBM binding z-score [3],PBM binding z-score [4],PBM binding z-score [5],PBM binding z-score [6],PBM binding z-score [7],PBM binding z-score [8],PBM binding z-score [9],PBM binding z-score [10]
CAAACTAGGTCAGAGGTCAAAGTCGAGCCAACCA,7.41,6.65,5.53,6.17,2.6,7.53,13.4,11.1,11.7,12.8
TCTTGTAGATCAAAGGTTCAGAAAGCCGAAGCCT,0.694,0.971,0.565,0.863,0.0761,2.17,3.23,5.21,4.26,5.21
CCTACTGGGCCACGAAAGGTCTTTGATTCAGTGA,0.186,-0.153,-0.487,-0.225,-1.08,1.31,1.84,1.99,-0.0558,0.769
CCTCGGAGGAGAGAAGGTCAGAGCTGTCCGCTTT,0.811,0.874,-0.155,0.734,-0.806,1.62,-0.501,0.307,-0.994,-0.582
ATCTCTAGGTAAAGATAATTCAGTGAATGCAAAT,0.311,0.4,0.217,0.485,0.372,0.312,0.908,0.48,0.443,0.348
CCTAGCAGGCCAGGGTCACTCAGGCATTTCGCTT,1.73,1.43,-0.738,1.49,-0.994,2.75,0.469,1.25,-0.561,0.308
AGAATGAGGTTATTAAGATCAGAGAATTGCGGTC,1.56,1.62,0.0516,1.19,0.109,2.71,1.59,1.75,0.553,1.22
AATACAGGATCATCGTAGGCCAGAGTACGCACAG,-0.0228,0.0727,0.0212,0.0447,0.414,-0.0183,0.976,0.159,0.238,0.209
ATCGCTAGGTAAAGATAGTTCAGTGAATGCAAAT,-0.496,3.12,-0.0972,0.21,-0.672,-0.0926,0.0549,-0.523,-0.376,-0.332
CTACCAAGGTGAACAAGGTCATTGATTACTATTC,3.73,3.77,2.33,3.63,-0.00581,3.92,2.24,2.85,0.479,1.65
CGAACTAGGTAAGAACAGGACAGTGAAGGATGAT,-0.196,-0.204,-0.208,-0.602,-0.626,0.502,0.928,0.462,0.267,0.273
ACTAGCAGCCCAAGGGTCACTCAAGATTAGTCCG,2.27,2.63,0.353,2.75,-0.34,3.14,2.69,3.61,1.43,3.21
TCTTGTACATCAAAGGTTAAGAAAGCCGAAGCCT,1.52,2.15,0.446,2,0.657,2.92,2.52,4.42,3.95,4.35
ATATGTAGGTTACATCCGGGTCAATCAGGCTATG,2.56,4.37,1.05,2.91,0.748,4.39,5.98,5.29,2.62,4.47
ACTATTAGTTGAGACGAGGGCAACCGTTAGGTTG,0.584,0.15,0.0603,-0.161,0.0285,0.115,0.198,-0.206,-0.415,-0.374
AATACAAGGTCACTAGGCCAGAGTAGGTACGAAT,7.35,6.14,4.32,4.79,2.19,6.29,8.24,6.63,3.8,6.05
CGAACTCGGTCATTGACAGGACAGTGAATAGTAA,1.78,1.2,0.283,0.401,-0.271,1.07,0.725,0.451,-0.134,0.0163
ACTAGCAGGCCATGGGTCACTCAAGATTAGTCCG,0.425,0.807,-0.304,0.694,-0.564,2.85,4.82,5.14,4.15,5.31
CCTACTGGCCCAAGGTCATTGATCAGTCAAAGCA,2.91,3.24,2,3.52,0.491,3.62,0.964,2.19,0.438,1.29
GCATATAGGTAACACAAGGTGAAAGTCCGATTGT,0.896,3.64,-0.04,1.36,-0.351,2.19,2.09,2,0.512,1.26
TAGCCTAGGTCATGCGGGCCAGTATGGTGTCGGC,3.96,3.27,-0.0396,1.44,-0.233,3.43,1.79,2.41,-0.0378,1.2
TCTACTAGGTCAGTTGGTCAGCTAACGAGCTGCC,1.67,1.12,-0.0574,0.857,1.06,2.61,4.64,4.2,3.87,4.08
TCTATTAGTTGAAAGGCAACCGACGAGTCCGTTT,0.518,0.929,0.254,0.901,0.728,1.12,0.475,2.96,4.06,3.42
GCTAGCAGGACATTTGGGTCACTCAATGACGGGC,0.0183,-0.0744,-0.248,-0.0431,-0.72,1.31,0.997,0.479,-0.424,-0.0664

Sequence,PBM binding z-score [1],PBM binding z-score [2],PBM binding z-score [3],PBM binding z-score [4],PBM binding z-score [5],PBM binding z-score [6],PBM binding z-score [7],PBM binding z-score [8],PBM binding z-score [9],PBM binding z-score [10]
ACTCCGAGGACAAAGGTCAGAGCTACGCCAGTGA,4.86,4.4,1.86,3.99,0.764,4.91,8.48,7.6,6.18,8.09
AGAATGAGGTTAAGATCATGGAAACAGAATACAT,2.01,1.71,-0.0716,1.88,-0.112,3.44,2.5,2.38,0.804,1.82
GCGACTGGGGCATCAGCAGGTTACCGTAACTTAA,-0.346,-0.107,-0.365,0.443,-0.973,1.18,0.623,0.961,-0.441,-0.00586
CAAACTAGGTCAACAGGTCAAAGTCCGCTTCCCG,6.05,5.38,3.92,4.38,1.14,6.02,9.26,7.93,6.55,8.02
ATATGTAGGTTAGCAGGGGTCATTCAGACTAGGC,5.14,5.99,4.53,5.37,1.78,5.56,6.6,5.97,3.32,5.33
TCTTGTAGATCAAGCAGGATAAGAAAGCCTGAGT,-0.0578,-0.0477,-0.267,-0.411,-0.605,0.163,-0.0969,0.937,2.58,1.76
TAGCCTAGGTCATTAAGGGGCCAGTATAGAAAGC,3.58,3.35,0.285,2.67,0.552,3.21,1.75,2.07,0.301,1.11
ATCTCTAGGTAACTAAGTTCAGTGAATGCCGAAC,0.51,0.962,1.22,1.02,0.792,1.32,0.573,0.892,0.181,0.816
GCATATAGGTAATACAAGCTGAAAGTCCGATTGT,-0.216,-0.314,-0.237,-0.399,-0.434,0.493,0.856,0.592,0.14,0.385
CCTTACGGGTCTCGAGGTTATAGCACGACGAGCG,0.0293,0.421,-0.197,0.31,-0.922,1.15,0.785,0.313,-0.359,-0.392
ATCTCTAGGTAAAAGCTCAGTGAATCCCGAGGAT,-0.219,-0.28,-0.281,-0.514,0.446,0.485,1.13,2.55,1.27,2.35
ATCTCTAAGTAACCAAGTTCAGTGAATGCCGAAC,0.436,0.569,0.843,0.518,0.349,0.397,-0.15,0.228,0.371,0.352
CGAACGAGGGCATGAGTTGATAGCGAATGCCGAT,0.658,0.274,-0.522,-0.0069,-0.724,1.51,1.34,1.65,0.171,1.04
CGTCCAAGGTCAGCAGGTAAGTGAAAGCGACGTG,5.48,3.22,-0.131,2.36,-0.25,4.3,3,3.31,0.585,2.28
GCATATAGGTTATACAAGGTGAAAGTCCGATTGT,2.85,6.15,1.21,3.08,0.203,2.94,2.19,2.63,0.843,1.98
TGAATGAGGTCATAAGATCAGGGAACGTTGCAAA,7.31,5.47,0.779,4.4,1.39,5.96,6.96,6.58,4.09,6.04
CCTACTGGGCCATTCAGAGGTCATTGGTCATATG,2.52,4.22,7.04,3.5,0.551,3.65,2.66,3.38,1.1,2.4
TCGAGTAGGTTACCAATGGGTCATTCAGCTTTCT,1.16,3.38,0.134,2.15,-0.601,2.66,0.754,1.91,1.5,1.72
CAAATTAGGTCAAAGGTCAAAGTCGAGCCAACCA,8.64,7.33,6.11,7.29,3.55,7.52,14,11.2,13.6,13.7
CGTCCAAAGTCAGCAGGTCAGTGAAAGCGACGTG,0.237,0.521,0.0163,0.578,-0.765,1.24,-0.0107,0.0351,-0.634,-0.432
CCTACCGGGCCACGAAAGGTCATTGATTCAGTGA,3.59,5.17,5.04,4.36,0.399,4.26,1.96,2.98,0.636,1.92
ACTAGCAGGCCAAGTGTCACTCAAGATTAGTCCG,-0.202,-0.345,-0.396,-0.372,-0.742,1.37,1.95,3.56,1.36,2.95
CCTTATGGGTCACTGACAGGTTATAGCATTTGGA,3.95,3.45,0.192,2.96,-0.062,4.93,5.81,5.11,2.32,4.08
GCTCCGAGGACAAGGTCAGAGCTTTGTCCGTAGA,1.79,1.33,-0.653,1.05,-1.37,2.23,0.168,1.15,-0.379,0.299
